Test results: PubChem BioAssay (NCI)
Compounds without any hit were thinned out: in the full panel of roughly 83,000, 20% have a hit.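 Testing used 96-well plates and a 48-hour single-concentration exposure. Example: -40 means 40% of the starting cells died.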 Active and inactive are the calls of the source. How the source made its calls: active means growth percent below 10; inactive means the rest.

Columns and labels:
Assay in all cases: NCI-60 one-dose screen, 48 h (100 = growth as untreated, 0 = no growth, -100 = all killed)
NCI-H23 lung = settings: 10 µM unless noted
NCI-H322M lung = settings: 10 µM unless noted
HOP-62 NSCLC = settings: 10 µM unless noted
NCI-H460 lung = settings: 10 µM unless noted
HOP-92 NSCLC = settings: 10 µM unless noted
NCI-H522 lung = settings: 10 µM
A549/ATCC NSCLC = settings: 10 µM unless noted
786-0 renal = settings: 10 µM unless noted
COLO 205 colon = settings: 10 µM unless noted

Measured: growth

O=C1c2c(c3c4cc(Br)ccc4[nH]c3c3ccc4ccccc4c23)C(=O)N1O
inactive: NCI-H23 lung 95.7% | NCI-H322M lung 96.9% | HOP-62 NSCLC 79.6% | NCI-H460 lung 83.8% | HOP-92 NSCLC 140% | NCI-H522 lung 63.2% | A549/ATCC NSCLC 95.6% | 786-0 renal 106%

CCCCCCCCCCCCCCn1c2ccccc2c2c3c(c4c5cc(OC)ccc5oc4c21)C(=O)NC3=O
inactive: NCI-H23 lung 103% | NCI-H322M lung 106% | HOP-62 NSCLC 117% | NCI-H460 lung 100% | HOP-92 NSCLC 106% | NCI-H522 lung 98% | A549/ATCC NSCLC 103% | 786-0 renal 103%

O=C1N/C(=C\c2ccccc2)c2ncccc21
inactive: NCI-H23 lung 95% | NCI-H322M lung 95.8% | HOP-62 NSCLC 100% | NCI-H460 lung 113% | HOP-92 NSCLC 94.9% | NCI-H522 lung 86.9% | A549/ATCC NSCLC 106% | 786-0 renal 98.7%

O=C(CC(O)c1ccccc1)Nc1ccccn1 (centres undefined)
inactive: NCI-H23 lung 98.6% | NCI-H322M lung 93.3% | HOP-62 NSCLC 103% | NCI-H460 lung 112% | HOP-92 NSCLC 77% | NCI-H522 lung 96% | A549/ATCC NSCLC 95.8% | 786-0 renal 102%

CCC12CCC3c4ccc(O)cc4CCC3C1CC(O)C2O (centres undefined)
inactive: NCI-H23 lung 68% | NCI-H322M lung 102% | HOP-62 NSCLC 83.2% | NCI-H460 lung 88% | HOP-92 NSCLC 72.3% | NCI-H522 lung 37.4% | A549/ATCC NSCLC 61.7% | 786-0 renal 92.5%

CCCCCCCC/C=C\CCCCCCCCOc1cccc(CC(=O)NCC[N+](C)(C)C)c1
inactive: NCI-H23 lung 83.1% | NCI-H322M lung 102% | HOP-62 NSCLC 62.9% | NCI-H460 lung 57.9% | HOP-92 NSCLC 74.2% | NCI-H522 lung 80.8% | A549/ATCC NSCLC 90.9% | 786-0 renal 80.8%

CCN1CCN(c2ccc(Nc3ncc4ccc5ncn(C(C)C)c5c4n3)nc2)CC1
inactive: HOP-92 NSCLC 13.9%
active: NCI-H23 lung -26.1% | NCI-H322M lung 1.51% | HOP-62 NSCLC -7.69% | NCI-H460 lung -30.3% | A549/ATCC NSCLC 9.87% | 786-0 renal 9.21% | COLO 205 colon -40.4%

CC(C)(C)[Si](C)(C)OC1[C@@H](COC(N)=O)O[C@@H](n2cnc3c(N)ncnc32)[C@H]1O[Si](C)(C)C(C)(C)C (some centres undefined)
inactive: NCI-H23 lung 87.9% | NCI-H322M lung 114% | HOP-62 NSCLC 95.7% | NCI-H460 lung 83.9% | HOP-92 NSCLC 55.3% | A549/ATCC NSCLC 67.8% | 786-0 renal 91.2% | COLO 205 colon 103%

COC(=O)/C=C1/CCC2C3CCC4=CC(=O)C(Br)CC4(C)C3C(=O)CC12C (centres undefined)
inactive: NCI-H23 lung 67.5% | NCI-H322M lung 115% | HOP-62 NSCLC 80.6% | NCI-H460 lung 59.3% | HOP-92 NSCLC 76.6% | 786-0 renal 83.8% | COLO 205 colon 80.2%

CCOC(=O)c1c(Cl)c2c(n1Cc1cc(OC)cc(OC)c1)-c1oncc1CCC2
inactive: NCI-H23 lung 44.1% | NCI-H322M lung 55.7% | HOP-62 NSCLC 39.7% | NCI-H460 lung 12.8% | NCI-H522 lung 28.9% | A549/ATCC NSCLC 28.1% | 786-0 renal 43%
active: COLO 205 colon -51.8%

Nc1nc(-c2ccnc(Cl)c2)nn1-c1nc2ccccc2s1
inactive: NCI-H23 lung 101% | NCI-H322M lung 100% | HOP-62 NSCLC 99.5% | NCI-H460 lung 107% | HOP-92 NSCLC 103% | A549/ATCC NSCLC 103% | 786-0 renal 109% | COLO 205 colon 116%

Cc1oc2c(c1C(=O)N1CC[C@@H](N)C1)C(=O)c1c(c(O)c3ccccc3c1O)C2=O
inactive: NCI-H23 lung 45.3% | NCI-H322M lung 33.5% | HOP-62 NSCLC 31.9% | NCI-H522 lung 21% | A549/ATCC NSCLC 12.4% | 786-0 renal 41% | COLO 205 colon 13.1%
active: NCI-H460 lung 2.29%

N#C/C(=C\c1ccc[nH]1)c1cc2ccccc2[nH]1
inactive: NCI-H23 lung 39.1% | NCI-H322M lung 87.5% | HOP-62 NSCLC 85.1% | NCI-H460 lung 71.1% | HOP-92 NSCLC 76.9% | A549/ATCC NSCLC 54.2% | 786-0 renal 93.4% | COLO 205 colon 88.6%

COc1ccc(S(=O)(=O)ON=C2C=C(C)C(=O)C(C)=C2)cc1
inactive: NCI-H23 lung 98.2% | NCI-H322M lung 103% | HOP-62 NSCLC 106% | NCI-H460 lung 106% | HOP-92 NSCLC 59.4% | A549/ATCC NSCLC 105% | 786-0 renal 93.1% | COLO 205 colon 89.2%

Cc1nc2nc(C(F)(F)F)[nH]c2nc1C
inactive: NCI-H23 lung 107% | NCI-H322M lung 110% | HOP-62 NSCLC 93.2% | NCI-H460 lung 111% | NCI-H522 lung 90.1% | A549/ATCC NSCLC 99.7% | 786-0 renal 93.5% | COLO 205 colon 108%

Cc1ccc(N=c2nc3sc4c(C)ccc(C)c4n3c(N)c2C#N)cc1
inactive: NCI-H23 lung 90.2% | NCI-H322M lung 113% | HOP-62 NSCLC 101% | NCI-H460 lung 105% | HOP-92 NSCLC 76.6% | A549/ATCC NSCLC 100% | 786-0 renal 101% | COLO 205 colon 108%

O=C1OCC2=C1C(c1ccc3c(c1)OCO3)CC(=O)N2c1cccc(Cl)c1 (centres undefined)
inactive: NCI-H23 lung 90.2% | NCI-H322M lung 94.1% | HOP-62 NSCLC 103% | NCI-H460 lung 108% | NCI-H522 lung 92.9% | A549/ATCC NSCLC 94.6% | 786-0 renal 110% | COLO 205 colon 105%

O=C(NCc1cccnc1)c1ccc([N+](=O)[O-])o1
active: NCI-H23 lung -89.1% | NCI-H322M lung -6.13% | HOP-62 NSCLC -4.75% | NCI-H460 lung -64.3% | NCI-H522 lung -66.5% | A549/ATCC NSCLC -10.5% | 786-0 renal 4.89% | COLO 205 colon -77%

CN(C)c1ccc(/C=C(\C#N)c2cc3ccccc3n2C)cc1
inactive: NCI-H23 lung 34.6% | NCI-H322M lung 49.7% | HOP-62 NSCLC 62.1% | HOP-92 NSCLC 72.5% | A549/ATCC NSCLC 24.6% | 786-0 renal 38.6%
active: NCI-H460 lung 5.38% | COLO 205 colon -17.2%

c1ccc(-c2n(Cc3ccc4ccccc4n3)c3ccccc3[n+]2Cc2ccc3ccccc3n2)cc1
inactive: NCI-H322M lung 14.3% | A549/ATCC NSCLC 13.7% | 786-0 renal 11.9%
active: NCI-H23 lung -5.45% | HOP-62 NSCLC -1.08% | NCI-H460 lung 1.2% | HOP-92 NSCLC -18.8% | COLO 205 colon -69.2%

Oc1ccc(Cl)cc1CNc1nc2ccccc2[nH]1
inactive: NCI-H23 lung 65.2% | NCI-H322M lung 101% | HOP-62 NSCLC 82.7% | NCI-H522 lung 62% | 786-0 renal 60.7% | COLO 205 colon 65.1%
active: NCI-H460 lung -33.9% | A549/ATCC NSCLC -14.1%

CC(=O)c1cc(C)c(OC(=O)c2ccccc2)c(C)c1
inactive: NCI-H23 lung 89.8% | NCI-H322M lung 119% | HOP-62 NSCLC 96.8% | NCI-H460 lung 106% | HOP-92 NSCLC 96.1% | 786-0 renal 100% | COLO 205 colon 93.9%

CC(C)(C)[Si](C)(C)OC1[C@@H](CNC(=O)NC(=O)CCl)O[C@@H](n2cnc3c(N)ncnc32)[C@H]1O[Si](C)(C)C(C)(C)C (some centres undefined)
inactive: NCI-H322M lung 111%
active: NCI-H23 lung -72.4% | HOP-62 NSCLC -60.1% | NCI-H460 lung -82.4% | HOP-92 NSCLC -79.2% | A549/ATCC NSCLC -22.3% | 786-0 renal -55.4% | COLO 205 colon -16.8%

Nc1c(Br)cc(Br)cc1-c1n[nH]c(=O)[nH]c1=O
inactive: NCI-H23 lung 91.3% | NCI-H322M lung 109% | HOP-62 NSCLC 93.5% | NCI-H460 lung 102% | HOP-92 NSCLC 54.6% | A549/ATCC NSCLC 113% | 786-0 renal 100% | COLO 205 colon 102%

CCOC(=O)c1sc(NC(=O)CN2CCC(Cc3ccccc3)CC2)nc1C
inactive: NCI-H23 lung 96.2% | NCI-H322M lung 90.4% | HOP-62 NSCLC 102% | NCI-H460 lung 101% | NCI-H522 lung 92.9% | A549/ATCC NSCLC 104% | 786-0 renal 96.9% | COLO 205 colon 97.1%

Cc1c(C)n(CC(O)CNC2CCCCC2C)c2ccccc12 (centres undefined)
inactive: NCI-H322M lung 31.7% | NCI-H460 lung 11.2%
active: NCI-H23 lung -19.7% | HOP-62 NSCLC -71.3% | HOP-92 NSCLC -60% | A549/ATCC NSCLC -31.4% | 786-0 renal -84.7% | COLO 205 colon -84.7%

CC1CCCCN1S(=O)(=O)c1ccc(CN=C=S)cc1 (centres undefined)
inactive: NCI-H23 lung 97.1% | NCI-H322M lung 96.6% | HOP-62 NSCLC 108% | NCI-H460 lung 88.4% | HOP-92 NSCLC 60.8% | A549/ATCC NSCLC 102% | 786-0 renal 55.9% | COLO 205 colon 52.8%

O=c1c2c(=NCCN3CCCC3)cc3c(=O)n(CCCN4CCOCC4)c(=O)c4c(-c5ccc(CN6CCCC6)cc5)cc(c(O)n1CCCN1CCOCC1)c2c4-3
active: NCI-H23 lung -70.9% | NCI-H322M lung -29.6% | HOP-62 NSCLC -21.3% | NCI-H460 lung -62.9% | HOP-92 NSCLC -16.4% | A549/ATCC NSCLC -16.2% | 786-0 renal -42% | COLO 205 colon -60.4%

Cc1cc(=O)[nH]n1-c1cc(Cl)ccc1N
inactive: NCI-H23 lung 107% | NCI-H322M lung 112% | HOP-62 NSCLC 103% | NCI-H460 lung 113% | HOP-92 NSCLC 114% | A549/ATCC NSCLC 105% | 786-0 renal 104% | COLO 205 colon 103%

O=S(=O)(/N=C1C=C/C(=N\S(=O)(=O)c2ccccc2)c2ccccc2\1)c1ccccc1
inactive: NCI-H23 lung 83.1% | NCI-H322M lung 107% | HOP-62 NSCLC 90.2% | NCI-H460 lung 112% | NCI-H522 lung 85.9% | A549/ATCC NSCLC 101% | 786-0 renal 115% | COLO 205 colon 111%

Cc1c(C(=O)Nc2nc(-c3ccccc3)cs2)nnn1-c1ccccc1Br
inactive: NCI-H23 lung 28.7% [50 µM] | NCI-H322M lung 79.5% [50 µM] | HOP-62 NSCLC 94.7% [50 µM] | NCI-H460 lung 45.2% [50 µM] | HOP-92 NSCLC 57.4% [50 µM] | A549/ATCC NSCLC 30.9% [50 µM] | 786-0 renal 66.7% [50 µM] | COLO 205 colon 42.3% [50 µM]

CC(C)(C)[Si](C)(C)OC1[C@@H](O[Si](C)(C)C(C)(C)C)[C@@H](CNC(=O)NC(=O)C(F)(F)F)O[C@H]1n1cnc2c(NC(=O)Nc3ccccc3)ncnc21 (some centres undefined)
active: HOP-92 NSCLC -11.4%
inactive: NCI-H23 lung 86.4% | NCI-H322M lung 97.6% | HOP-62 NSCLC 93% | NCI-H460 lung 36.1% | A549/ATCC NSCLC 51.4% | 786-0 renal 83.1% | COLO 205 colon 91.9%
